Measurements from PubChem BioAssay (EPA / NIEHS).
The source holds several records for some structures; these can differ, active in one and inactive in another. Calls of active or inactive are those of the source. The calls were made as follows: active = hit-call score of the fitted dose curve at least 0.9, where 1 is the maximum; inactive = score below 0.9.

What was measured:
[1] = target: Transcription factor E2F1 (Homo sapiens) (UniProt Q01094); experiment: ATG_E2F_CIS: Attagene CIS-FACTORIAL HepG2 Assay for human E2F Transcription Factor 1 (AID 2282935); conditions: HepG2 Attagene cis-reporter, E2F reporter RNA transcripts; actives raise or lower the signal
Sequence of Transcription factor E2F1 (Homo sapiens) (Q01094 whole entry, looked up): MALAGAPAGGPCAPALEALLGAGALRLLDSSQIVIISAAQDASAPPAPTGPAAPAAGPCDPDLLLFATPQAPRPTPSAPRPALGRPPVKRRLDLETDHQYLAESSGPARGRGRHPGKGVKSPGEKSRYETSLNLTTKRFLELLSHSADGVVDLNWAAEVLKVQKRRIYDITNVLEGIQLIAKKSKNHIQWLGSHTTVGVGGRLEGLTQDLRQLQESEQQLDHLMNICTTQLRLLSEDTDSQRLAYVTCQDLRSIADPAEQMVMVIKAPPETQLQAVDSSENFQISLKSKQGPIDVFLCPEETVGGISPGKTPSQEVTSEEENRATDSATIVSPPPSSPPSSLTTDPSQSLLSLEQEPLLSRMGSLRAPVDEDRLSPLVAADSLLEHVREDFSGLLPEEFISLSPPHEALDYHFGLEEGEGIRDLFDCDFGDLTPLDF
How it was run: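 Measures reporter transcript levels via RT-PCR with capillary electrophoresis detection in HepG2 cells harboring cis-regulated reporter units; 24 h post-dose; bidirectional curve fitting with DMSO as baseline.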

[2] = ATG_E_Box_CIS: Attagene CIS-FACTORIAL HepG2 Assay for human Enhancer Box (E-box) (AID 2282936); conditions: HepG2 E-box cis-reporter transcription, actives raise or lower the signal
How it was run: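 First, HepG2 cells receive multiple cis-regulated reporter constructs by transient transfection. Next, chemicals are applied for 24 h. Finally, reporter mRNA is quantified via RT-PCR and capillary electrophoresis, with DMSO as baseline.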

[3] = ATG_M_61_CIS: Attagene CIS-FACTORIAL HepG2 Assay for M61 Transcription Factor (Internal Marker) (AID 2282937); conditions: HepG2 Attagene CIS-FACTORIAL M61 internal marker reporter; actives raise or lower the signal
How it was run: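 Human liver HepG2, transient MRTU transfection (cis promoter elements), 24 h compound. Total RNA → oligo(dT) RT → PCR → FAM label → HpaI → CE. Internal background marker; bidirectional fitting, DMSO = baseline.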

[4] = ATG_M_19_CIS: Attagene CIS-FACTORIAL HepG2 Assay for M19 Transcription Factor (Internal Marker) (AID 2282939); conditions: HepG2 Attagene CIS-FACTORIAL M19 internal marker reporter; actives raise or lower the signal
How it was run: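 Following a 24 h exposure, RNA from transfected HepG2 cells was reverse-transcribed, PCR-amplified with reporter-specific primers, end-labelled with 6-FAM and HpaI-digested before capillary separation. Values represent gain or loss versus DMSO.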

[5] = ATG_ERE_CIS: Attagene CIS-FACTORIAL HepG2 Assay for Estrogen Response Element (ERE) (AID 2282940); conditions: HepG2 ERE cis-reporter, Attagene RNA transcript; actives raise or lower the signal
How it was run: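 HepG2, transient cis-reporter units, 24 h exposure. RNA isolated, oligo(dT) RT, reporter-specific PCR, FAM extension, HpaI cut, CE detection. Gain/loss-of-signal vs DMSO.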

[6] = ATG_Ets_CIS: Attagene CIS-FACTORIAL HepG2 Assay for human Erythroblast Transformation Specific (ETS) (AID 2282941); conditions: HepG2 ETS cis-reporter transcription, actives raise or lower the signal
How it was run: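 After transient cis-reporter transfection, HepG2 cells receive test chemical for 24 h. Reporter mRNA levels, measured by RT-PCR and capillary electrophoresis fluorescence, are analysed bidirectionally relative to the DMSO baseline.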

[7] = target: Hepatocyte nuclear factor 3-beta (Homo sapiens) (UniProt Q9Y261); experiment: ATG_FoxA2_CIS: Attagene CIS-FACTORIAL HepG2 Assay for human Forkhead box A2 (FOXA2) (AID 2282942); conditions: HepG2 cis-reporter transcription factor activity, 24 h; actives raise or lower the signal
Sequence of Hepatocyte nuclear factor 3-beta (Homo sapiens) (Q9Y261 whole entry, looked up): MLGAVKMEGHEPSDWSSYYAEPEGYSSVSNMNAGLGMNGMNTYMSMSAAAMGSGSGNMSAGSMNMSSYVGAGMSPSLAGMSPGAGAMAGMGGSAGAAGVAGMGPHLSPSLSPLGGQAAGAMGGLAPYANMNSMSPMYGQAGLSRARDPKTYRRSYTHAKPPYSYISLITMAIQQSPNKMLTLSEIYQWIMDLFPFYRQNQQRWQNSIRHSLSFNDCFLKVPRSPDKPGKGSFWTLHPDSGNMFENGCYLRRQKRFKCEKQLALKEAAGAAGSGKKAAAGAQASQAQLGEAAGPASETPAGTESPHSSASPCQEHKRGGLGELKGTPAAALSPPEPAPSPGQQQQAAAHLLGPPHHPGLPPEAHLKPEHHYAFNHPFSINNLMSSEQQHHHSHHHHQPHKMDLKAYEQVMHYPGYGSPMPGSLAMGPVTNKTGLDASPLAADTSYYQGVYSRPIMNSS
How it was run: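 Transient MRTU transfection of HepG2 liver cells; 24 h treatment; total RNA → oligo(dT) RT → PCR → FAM primer extension → HpaI cut → CE. Bidirectional fit vs DMSO.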

[8] = ATG_FoxO_CIS: Attagene CIS-FACTORIAL HepG2 Assay for human Forkhead box O (FoxO) (AID 2282943); conditions: HepG2 Attagene cis-reporter, FoxO element, mRNA; actives raise or lower the signal
How it was run: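 Transfected HepG2 reporter cells exposed to test chemical for 24 h; reporter RNA measured by reverse transcription, PCR and fluorescent capillary electrophoresis; curves fitted for increases and decreases against DMSO.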

[9] = ATG_GATA_CIS: Attagene CIS-FACTORIAL HepG2 Assay for human GATA Binding Protein (AID 2282944); conditions: HepG2 GATA cis-element reporter, Attagene multiplex mRNA; actives raise or lower the signal
How it was run: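 DMSO serves as negative control and baseline for bidirectional fitting of reporter mRNA changes. HepG2 cells bearing transiently transfected cis-promoter reporters were exposed 24 h; transcripts detected via RT-PCR and capillary electrophoresis.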

[10] = ATG_GLI_CIS: Attagene CIS-FACTORIAL HepG2 Assay for human Zinc Finger Protein GLI1 (AID 2282945); conditions: HepG2, Attagene cis-factorial reporter mRNA, GLI element; actives raise or lower the signal
How it was run: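 Transiently transfected HepG2 cells report endogenous transcription factor activity via cis-element-driven reporter units. After 24 h compound exposure, reporter mRNA was measured by RT-PCR with capillary electrophoresis; bidirectional fitting against DMSO baseline.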

[11] = target: Bile acid receptor (Homo sapiens) (UniProt Q96RI1); experiment: ATG_IR1_CIS: Attagene CIS-FACTORIAL HepG2 Assay for human Nuclear Receptor Subfamily 1 Group H Member 4 (NR1H4), IR1 submotif (AID 2282946); conditions: IR1 reporter transcription, actives raise or lower the signal
Sequence of Bile acid receptor (Homo sapiens) (Q96RI1 whole entry, looked up): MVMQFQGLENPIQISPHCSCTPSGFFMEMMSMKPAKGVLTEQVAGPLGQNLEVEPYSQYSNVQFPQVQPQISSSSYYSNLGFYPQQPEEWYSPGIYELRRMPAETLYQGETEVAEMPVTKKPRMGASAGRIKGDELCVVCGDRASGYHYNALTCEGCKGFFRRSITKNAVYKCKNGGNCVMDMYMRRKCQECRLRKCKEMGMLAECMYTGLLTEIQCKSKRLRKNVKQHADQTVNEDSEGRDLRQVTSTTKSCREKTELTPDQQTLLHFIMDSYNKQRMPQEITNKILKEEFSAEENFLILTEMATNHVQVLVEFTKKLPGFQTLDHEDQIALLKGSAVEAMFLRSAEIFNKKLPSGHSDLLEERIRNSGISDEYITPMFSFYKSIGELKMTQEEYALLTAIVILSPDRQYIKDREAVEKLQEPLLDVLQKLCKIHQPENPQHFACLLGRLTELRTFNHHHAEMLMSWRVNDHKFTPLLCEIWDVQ
How it was run: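 HepG2 cells transiently transfected with multiple cis-promoter-driven reporter units to measure endogenous transcription factor activity; 24 h exposure. Reporter mRNA read by RT-PCR, FAM labelling, HpaI digestion and capillary electrophoresis. Bidirectional fit versus DMSO.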

[12] = ATG_GRE_CIS: Attagene CIS-FACTORIAL HepG2 Assay for human Glucocorticoid Response Elements (GRE) (AID 2282947); conditions: HepG2 GRE cis-reporter, Attagene multiplex mRNA; actives raise or lower the signal
How it was run: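 Endogenous transcription factor activity is read through cis-element reporter constructs transiently transfected into HepG2 cells. After 24 h treatment, labelled RT-PCR products are resolved by capillary electrophoresis; DMSO sets baseline for bidirectional curve fitting.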

[13] = ATG_ISRE_CIS: Attagene CIS-FACTORIAL HepG2 Assay for human Interferon Regulatory Factor 1 (IRF1) binding to an Interferon-Stimulated Response Element (ISRE) (AID 2282948); conditions: HepG2 ISRE cis-reporter (Attagene), mRNA transcription readout; actives raise or lower the signal
How it was run: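 Quantitation relies on labelled RT-PCR fragments separated by capillary electrophoresis. Human HepG2 cells bearing cis-promoter reporter constructs were treated 24 h; DMSO served as baseline for bidirectional fitting.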

[14] = ATG_M_32_CIS: Attagene CIS-FACTORIAL HepG2 Assay for M32 Transcription Factor (Internal Marker) (AID 2282949); conditions: HepG2 Attagene cis-factorial M32 reporter, mRNA; actives raise or lower the signal;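 also: background control marker of the multiplexed CIS panel rather than a real target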
How it was run: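 Internal background marker read-out: RT-PCR/capillary electrophoresis fluorescence of reporter transcripts from transiently transfected HepG2 cells after 24 h chemical exposure. Activity fitted bidirectionally relative to DMSO negative control.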

[15] = target: Hypoxia-inducible factor 1-alpha (Homo sapiens) (UniProt Q16665); experiment: ATG_HIF1a_CIS: Attagene CIS-FACTORIAL HepG2 Assay for human Hypoxia Inducible Factor 1 (HIF1A) (AID 2282951); conditions: HepG2 Attagene cis-factorial HIF1a reporter transcription; actives raise or lower the signal
Sequence of Hypoxia-inducible factor 1-alpha (Homo sapiens) (Q16665 whole entry, looked up, the tested form may be a part): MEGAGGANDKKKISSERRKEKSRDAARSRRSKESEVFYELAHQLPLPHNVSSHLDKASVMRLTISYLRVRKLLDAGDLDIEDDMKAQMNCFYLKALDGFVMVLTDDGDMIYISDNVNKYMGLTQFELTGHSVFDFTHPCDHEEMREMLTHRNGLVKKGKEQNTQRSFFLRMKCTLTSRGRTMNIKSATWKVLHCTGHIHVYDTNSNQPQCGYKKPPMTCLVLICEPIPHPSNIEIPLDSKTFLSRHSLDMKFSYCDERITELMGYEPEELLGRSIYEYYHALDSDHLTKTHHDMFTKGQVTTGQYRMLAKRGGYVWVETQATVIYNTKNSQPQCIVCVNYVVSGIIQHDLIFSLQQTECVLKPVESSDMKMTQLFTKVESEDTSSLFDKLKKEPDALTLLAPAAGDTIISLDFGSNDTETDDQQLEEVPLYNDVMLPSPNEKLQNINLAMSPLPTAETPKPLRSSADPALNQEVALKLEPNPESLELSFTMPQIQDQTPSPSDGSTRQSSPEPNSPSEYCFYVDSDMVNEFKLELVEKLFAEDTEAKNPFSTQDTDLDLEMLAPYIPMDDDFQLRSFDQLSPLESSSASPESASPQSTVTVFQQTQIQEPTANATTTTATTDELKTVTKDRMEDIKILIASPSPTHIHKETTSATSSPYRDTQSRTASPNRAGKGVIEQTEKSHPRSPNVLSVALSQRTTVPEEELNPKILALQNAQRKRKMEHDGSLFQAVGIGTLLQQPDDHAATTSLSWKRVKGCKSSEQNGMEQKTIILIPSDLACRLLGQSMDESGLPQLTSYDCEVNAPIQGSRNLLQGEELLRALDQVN
How it was run: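 Transient MRTU transfection of human HepG2 liver cells, 24 h compound treatment, then total RNA isolation, oligo(dT) reverse transcription, PCR amplification, fluorescent labelling and capillary electrophoresis of reporter fragments. Gain or loss relative to DMSO.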

[16] = target: Hepatocyte nuclear factor 6 (Homo sapiens) (UniProt Q9UBC0); experiment: ATG_HNF6_CIS: Attagene CIS-FACTORIAL HepG2 Assay for human Hepatocyte Nuclear Factor 6 (HNF6) (AID 2282952); conditions: HepG2 Attagene cis-factorial HNF6 reporter transcription; actives raise or lower the signal
Sequence of Hepatocyte nuclear factor 6 (Homo sapiens) (Q9UBC0 whole entry, looked up): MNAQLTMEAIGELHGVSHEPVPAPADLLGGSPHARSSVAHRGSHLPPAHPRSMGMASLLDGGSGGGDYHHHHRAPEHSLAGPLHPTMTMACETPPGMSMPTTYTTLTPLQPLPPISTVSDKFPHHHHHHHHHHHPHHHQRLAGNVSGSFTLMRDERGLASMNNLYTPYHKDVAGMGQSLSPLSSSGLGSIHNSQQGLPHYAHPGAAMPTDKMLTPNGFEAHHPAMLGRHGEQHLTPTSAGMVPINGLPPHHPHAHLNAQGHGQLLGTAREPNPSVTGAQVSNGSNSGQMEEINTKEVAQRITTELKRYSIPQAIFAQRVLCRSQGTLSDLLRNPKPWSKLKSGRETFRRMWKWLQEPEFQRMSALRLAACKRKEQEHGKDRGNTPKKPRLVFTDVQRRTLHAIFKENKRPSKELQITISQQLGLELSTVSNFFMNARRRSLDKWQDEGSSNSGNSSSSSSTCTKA
How it was run: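 Cells are HepG2 carrying transiently transfected cis-promoter reporter units. Treatment lasts 24 h, after which reporter transcripts are reverse-transcribed, amplified, FAM-labelled and sized by capillary electrophoresis. DMSO serves as baseline.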

[17] = target: Heat shock factor protein 1 (Homo sapiens) (UniProt Q00613); experiment: ATG_HSE_CIS: Attagene CIS-FACTORIAL HepG2 Assay for human Heat Shock Transcription Factor 1 (HSE) (AID 2282953); conditions: HepG2 HSE cis-reporter, Attagene RNA transcription; actives raise or lower the signal
Sequence of Heat shock factor protein 1 (Homo sapiens) (Q00613 whole entry, looked up): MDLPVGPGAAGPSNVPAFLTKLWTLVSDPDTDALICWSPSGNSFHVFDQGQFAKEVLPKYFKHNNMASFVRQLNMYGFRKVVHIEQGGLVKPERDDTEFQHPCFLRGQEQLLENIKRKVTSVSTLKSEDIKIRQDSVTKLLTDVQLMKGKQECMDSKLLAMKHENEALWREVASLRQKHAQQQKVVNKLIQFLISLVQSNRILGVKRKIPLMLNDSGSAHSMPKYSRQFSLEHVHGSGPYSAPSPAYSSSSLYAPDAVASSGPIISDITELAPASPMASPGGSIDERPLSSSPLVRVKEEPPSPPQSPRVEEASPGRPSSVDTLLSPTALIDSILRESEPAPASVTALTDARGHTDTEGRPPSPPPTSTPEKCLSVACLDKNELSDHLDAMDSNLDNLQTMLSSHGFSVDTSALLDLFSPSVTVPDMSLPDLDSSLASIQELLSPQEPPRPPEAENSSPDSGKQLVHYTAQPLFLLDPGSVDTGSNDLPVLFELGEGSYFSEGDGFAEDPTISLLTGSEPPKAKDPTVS
How it was run: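 After a 24 h incubation with test chemical, transfected HepG2 cells were harvested for RNA; reporter transcripts were measured by RT-PCR and capillary electrophoresis. Values reflect gain or loss of signal relative to DMSO.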

[18] = ATG_MRE_CIS: Attagene CIS-FACTORIAL HepG2 Assay for human Metal Responsive Element (MRE) (AID 2282954); conditions: HepG2 MRE cis-reporter transcription, Attagene multiplex; actives raise or lower the signal
How it was run: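 Fluorescent reporter fragments separated by capillary electrophoresis give mRNA induction for the MRE unit after 24 h treatment of transfected HepG2 cells. Endogenous transcription-factor activity is read; DMSO serves as negative control and baseline.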

[19] = ATG_M_06_CIS: Attagene CIS-FACTORIAL HepG2 Assay for M06 Transcription Factor (Internal Marker) (AID 2282950); conditions: HepG2 Attagene CIS-FACTORIAL M06 internal marker reporter; actives raise or lower the signal
How it was run: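 Fluorescence-labelled RT-PCR products from cis-promoter reporter units, cut with HpaI and resolved by capillary electrophoresis, give the signal. Cells are human HepG2, dosed for 24 h. Serves as background control, fitted relative to DMSO.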

Measured: AC50

CCCN(CCC)c1c([N+](=O)[O-])cc(S(N)(=O)=O)cc1[N+](=O)[O-]
not listed: [19]
inactive: all other assays above

COc1nc(C)nc(NC(=O)NS(=O)(=O)c2ccccc2Cl)n1
not listed: [11] | [17]
inactive: all other assays above

COc1nc(NC(C)C)nc(NC(C)C)n1
not listed: [17] | [19]
inactive: all other assays above

CNC(=S)S
active: [13] 73.5 µM | [18] 70.4 µM
inactive: [1] | [2] | [3] | [4] | [5] | [6] | [7] | [8] | [9] | [10] | [12] | [13] | [14] | [15] | [16] | [18]

Fc1ccc(Oc2ccnc3cc(Cl)cc(Cl)c23)cc1
active: [2] 5.95 µM
not listed: [19]
inactive: all other assays above

CON(C)C(=O)Nc1ccc(Cl)c(Cl)c1
not listed: [11] | [19]
inactive: all other assays above

CCNc1nc(Cl)nc(NCC)n1
not listed: [17] | [19]
inactive: all other assays above

CO/C=C(/C(=O)OC)c1ccccc1Oc1cc(Oc2ccccc2C#N)ncn1
active: [18] 50 µM [middle of 6 runs]
not listed: [11] | [17] | [19]
inactive: all other assays above

CCNc1nc(Cl)nc(NC(C)C)n1
not listed: [11] | [17]
inactive: all other assays above

C=CCC1=C(C)[C@@H](OC(=O)[C@@H]2[C@@H](C=C(C)C)C2(C)C)CC1=O
active: [18] 5.26 µM
not listed: [17] | [19]
inactive: all other assays above

C=CC1(C)OC(=O)N(c2cc(Cl)cc(Cl)c2)C1=O (stereo unspecified)
not listed: [17] | [19]
inactive: all other assays above

CCOc1cc(Oc2ccc(C(F)(F)F)cc2Cl)ccc1[N+](=O)[O-]
active: [5] 13.1 µM | [18] 22 µM
not listed: [19]
inactive: all other assays above

COc1nc(C)nc(NC(=O)NS(=O)(=O)c2ccccc2CCC(F)(F)F)n1
not listed: [19]
inactive: all other assays above

O=C(Nc1ccccc1)Nc1ccnc(Cl)c1
active: [8] 13 µM | [18] 37 µM
not listed: [17] | [19]
inactive: all other assays above

COC(=O)C(C)Oc1ccc(Oc2ccc(Cl)cc2Cl)cc1 (stereo unspecified)
inactive: [1] | [2] | [3] | [4] | [6] | [7] | [8] | [9] | [10] | [11] | [12] | [13] | [14] | [15] | [16] | [18]
active: [11] 76.5 µM

CN(C)C(=S)SSC(=S)N(C)C
not listed: [17] | [19]
inactive: all other assays above
